Screening results: PubChem BioAssay, National Center for Advancing Translational Sciences (NCATS)
Rows were chosen to be rich in hits. Some 3.9% of all compounds tested hit in one or more screens of this group.
S2 tox = viability counter-screen for ATXN expression inhibitors. S2 cells (HEK-293 line with an ATXN2-luciferase reporter) viability, CellTiter-Fluor protease fluorescence, 24 h. Potency, µM (doses to about 56.7 µM), hits mostly cytotoxic. 400,000 tested, 0.49% active. AID 651635; also: nearly all actives have a fitted effect of over 40% in size
HepG2 tox = HepG2 cytotoxicity, counter-screen for TGF-b inhibitors; HepG2 CAGA-GFP viability, ATP luminescence, 18 h; Potency, µM (titrated, usually from 46.1 µM), for the others: at the highest dose activity change, negative = cytotoxicity, most hits filed as cytotoxic; 410,000 tested, 0.76% active
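HepG2 CAGA-GFP cells (1000/well, DMEM with 1% FBS) received compound, then TGF-beta at 500 pg/mL final, and were incubated 18 hours at 37 degrees C. Viability was read by CellTiter-Glo luminescence. Media-only wells were set as complete cell-killing and DMSO as no toxicity.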
HT1080 IDH1KD tx = HT-1080 IDH1 knockdown cell toxicity (counter line); Potency, µM (series often up to 46.1 µM), without a hit: at the top dose activity, negative = toxicity, usual class: cytotoxic; 360,000 tested, 2% active; AID 686971; HT-1080 IDH1 knockdown viability, ATP luminescence, 48 h;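 also: 0% = DMSO wells and -100% = cell-free medium wells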
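Using the IDH1-knockdown HT-1080 line run in the same batch and compound series as the NT line, viability after 48 h at 37 °C was determined by CellTiter-Glo luminescence and expressed as % activity.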
ATXN2 expr inh = reduces ATXN2 reporter expression in HEK-293 cells; Potency, µM (series often up to 57 µM), without a hit: at the highest dose activity change, negative = inhibition, most hits filed as inhibitors; 360,000 tested, 0.72% active; HEK-293 ATXN2-luciferase reporter, luminescence, 24 h; also: % is scaled to controls: 0 for no effect and ±100 for the full control effect; nearly all actives have a fitted effect of over 55% in size
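ATXN2-luciferase reporter cells (luciferase flanked by upstream and downstream ATXN2 gene portions) were treated 24 h at 37 °C with compounds at up to 57 uM. SteadyGlo luminescence gave expression; GF-AFC fluorescence gave viability.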
TGFb SMAD3 inh = blocks TGF-b signaling; HepG2 CAGA-GFP TGF-b/SMAD3 reporter, GFP fluorescence, 18 h; TGF-beta stimulated, 500 pg/mL final; Potency, µM (titrated, usually from 46.1 µM), inactives show at the top dose activity, negative = inhibition, usual class: inhibitors; 410,000 tested, 1.2% active; also: % is scaled to controls: 0 for no effect and ±100 for the full control effect; nearly all actives have a fitted effect of over 65% in size
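GFP signal (ex488/em500-530) from TGF-beta-stimulated HEPG2 CAGA-GFP cells, 500 pg/mL final, 18 h at 37 degrees C in DMEM plus 1% FBS, normalized to unstimulated and DMSO-stimulated controls.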
HT1080-NT tox = kills 2HG-producing HT-1080-NT fibrosarcoma cells. HT-1080-NT fibrosarcoma viability, CellTiter-Glo ATP luminescence, 48 h. AID 686970. 360,000 tested, 1.6% active. Potency, µM (doses to about 46.1 µM), without a hit: top-dose activity, negative = less viability, most hits filed as cytotoxic;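 also: NT is the 2HG producing partner of a matched IDH1 knockdown line; 0% = DMSO-treated cells and -100% = media-only wells without cells; nearly all actives have a fitted effect of over 55% in size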
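Compounds were tested in concentration-response format on HT-1080-NT cells for 48 hours at 37 degrees C. Cell viability came from CellTiter-Glo luminescence; curves were classified by r2, response magnitude and activity.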
Numbers without * were called inactive; ! = not active in a repeat; [ ] = dose if it differs, or a comment. Calls follow the shape of the dose curve; as a rule, active = well fitted curve in the direction sought with a large enough effect; inconclusive = small, poorly fitted or top-dose-only effect, or another doubt; inactive = no such curve, though single readings can be large; an effect the other way counts as inactive or inconclusive. Potency is read from the fitted curve at half-maximal effect.

How did CCN(CCCNC(=O)c1cc2cc3ccc(OC)cc3nc2s1)c1cccc(C)c1 do in these assays?
HepG2 tox: 13µM*; ATXN2 expr inh: -31%; TGFb SMAD3 inh: 13µM*

How did CCOC(=O)C1=C(Cc2ccc(OC)cc2)C(=O)c2ccccc2C1=O do in these assays?
S2 tox: inconclusive; HepG2 tox: -98%; HT1080 IDH1KD tx: 7.9µM*; ATXN2 expr inh: inconclusive; TGFb SMAD3 inh: inconclusive; HT1080-NT tox: 10µM*

Results for Cc1ccc(OCc2nnc(SCc3ccc(C#N)cc3)n2-c2ccc(C)cc2)cc1 ?
S2 tox: inactive; HepG2 tox: -32%; HT1080 IDH1KD tx: 11µM*; ATXN2 expr inh: -24%; TGFb SMAD3 inh: inconclusive; HT1080-NT tox: inconclusive

What do the screens show for `COc1ccc(CNC(=O)CN(Cc2ccccc2)S(=O)(=O)c2ccc(Cl)cc2)cc1`?
S2 tox: inactive; HepG2 tox: 0%; HT1080 IDH1KD tx: -26%; ATXN2 expr inh: -10%; TGFb SMAD3 inh: inconclusive; HT1080-NT tox: -1%[9.24 µM]

How did Cc1c(Cl)cccc1NC(=O)C(C)N(c1ccccc1)S(C)(=O)=O (stereo not given) do in these assays?
S2 tox: inactive; HepG2 tox: -14%; ATXN2 expr inh: -7%; TGFb SMAD3 inh: inconclusive

What do the screens show for `O=C(Nc1ncccn1)c1cc([N+](=O)[O-])cc([N+](=O)[O-])c1`?
S2 tox: inactive; HepG2 tox: -11%; HT1080 IDH1KD tx: 21%; ATXN2 expr inh: 1%; TGFb SMAD3 inh: -8%; HT1080-NT tox: 12%

How did Cc1ccc(C(=O)NCc2ccc3c(c2)OCO3)c(Cl)c1 do in these assays?
S2 tox: inactive; HepG2 tox: -20%; HT1080 IDH1KD tx: 0%; TGFb SMAD3 inh: 0%; HT1080-NT tox: 1%

How did CCC(=O)O[C@H]1[C@H](O[C@@H]2[C@@H](C)[C@H](O[C@H]3C[C@@](C)(OC)[C@@H](O)[C@H](C)O3)[C@@H](C)C(=O)O[C@H](CC)[C@@](C)(O)[C@H](O)[C@@H](C)C(=O)[C@H](C)C[C@@]2(C)O)O[C@H](C)C[C@@H]1N(C)C do in these assays?
S2 tox: 16µM*!; ATXN2 expr inh: 6%

What do the screens show for `Cn1nnnc1Sc1ncnc2scc(Br)c12`?
S2 tox: inactive; HepG2 tox: -37%; ATXN2 expr inh: 18µM*; TGFb SMAD3 inh: 2.2µM*

What do the screens show for `c1ccc(NNC2=NCCCCC2)cc1`?
S2 tox: inactive; HepG2 tox: -37%; HT1080 IDH1KD tx: 4.1µM*; TGFb SMAD3 inh: 2%; HT1080-NT tox: inconclusive

How did Cc1ccnc(N2C(=O)c3ccccc3C2=O)c1 do in these assays?
S2 tox: inactive; HepG2 tox: -21%; HT1080 IDH1KD tx: 24%; ATXN2 expr inh: -10%; TGFb SMAD3 inh: -4%; HT1080-NT tox: 17%

How did O=C(Nc1ccc2nc(-c3ccccc3)[nH]c2c1)c1ccco1 do in these assays?
S2 tox: inactive; HepG2 tox: -4%; HT1080 IDH1KD tx: -24%; ATXN2 expr inh: 36%; TGFb SMAD3 inh: -4%; HT1080-NT tox: -19%

Results for CCOC(=O)Cn1c(=O)c2c(nc(N3CCOCC3)n2Cc2ccccc2)n(C)c1=O ?
HepG2 tox: -1%; TGFb SMAD3 inh: -11%

How did Cc1ccc(-c2onc(C)c2C)cc1S(=O)(=O)NC1CCC(C)CC1 (stereo not given) do in these assays?
HepG2 tox: -36%; TGFb SMAD3 inh: 10µM*

How did O=C(/C(=C/O)N=Nc1ccccc1)c1ccc(Cl)cc1 do in these assays?
HepG2 tox: -15%; HT1080 IDH1KD tx: 18µM*; ATXN2 expr inh: inconclusive; TGFb SMAD3 inh: -24%; HT1080-NT tox: 16µM*

What do the screens show for `C/C(=N/NS(=O)(=O)c1ccc(C)cc1C)c1c[nH]c2ccccc12`?
S2 tox: inactive; HepG2 tox: -25%; HT1080 IDH1KD tx: -29%; ATXN2 expr inh: -18%; TGFb SMAD3 inh: 18µM*; HT1080-NT tox: -11%

How did CCOc1ccc(OCC)c(NC(=O)c2nnn(CC(=O)Nc3ccc(C)cc3C)c2N)c1 do in these assays?
S2 tox: inactive; HepG2 tox: -11%; ATXN2 expr inh: 1%; TGFb SMAD3 inh: inconclusive
